A selection: hits, their analogues and other compounds. The true share with any hit is near 2.2%.
APP transl inh = APP translation inhibition; SH-SY5Y APP 5'UTR-luciferase reporter, luminescence; inhibition, % at 2 µM; hit rate 0.82% among 190,000; AID 1285;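 active means inhibition above a set limit, derived from the sample mean plus 3 SD, cut at about 45% in these data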
aSyn UTR inh = MLPCN primary screen, SNCA 5' untranslated region; hit rate 0.82% among 300,000; alpha-synuclein 5'UTR reporter, inhibitor activity; inhibition, % (tested at 7.5 µM); in the data active means inhibition above about 60%;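 further: H4 neuroglioblastoma cells stably carrying SNCA 5'UTR luciferase fusion; 0% = DMSO wells and 100% = positive control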
Ba/F3 V617F tox = reduce viability of Ba/F3 cells dependent on JAK2V617F; Ba/F3 EpoR-JAK2V617F viability, ATP luminescence; inhibition, % at 5.6 µM; hit rate 1.1% among 220,000;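 active means inhibition above the campaign mean plus 3 SD over all tested compounds, cut at about 24% in these data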;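 further: cytokine-independent growth of Ba/F3 cells driven by EpoR plus mutant JAK2; 0% = DMSO-treated cells and 100% = JAK inhibitor I control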
IEC-6 tox = kills IEC-6 intestinal cells in KLF5 counter-screen; IEC-6 cytotoxicity, luminescence viability; inhibition, % at 5 µM; hit rate 0.78% among 290,000; AID 1825;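 further: 0% = plate median of test compound wells and 100% = cytotoxic reference compound wells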
BaF3 tox = reduces parental Ba/F3 cell viability, JAK2V617F counter-screen | inhibition, % at 5.6 µM | hit rate 1.1% among 220,000 | CellTiter-Glo ATP luminescence;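 active means inhibition above a per-campaign cutoff, the mean inhibition of all tested compounds plus 3 SD, cut at about 27% in these data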;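 further: 0% = DMSO wells and 100% = JAK Inhibitor I control wells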
KLF5 inh = kruppel-like factor 5 inhibition. DLD-1 KLF5 promoter-luciferase reporter, luminescence. inhibition, % at 5 µM. hit rate 0.23% among 290,000. AID 1700;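 active means inhibition above a per-plate limit of that plate's mean compound inhibition plus 3 SD, cut at about 60% in these data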;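 further: 0% = DMSO wells and 100% = LY294002 at 200 µM; higher means less KLF5 promoter-driven luciferase light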
IEC-6 cytotox cf = IEC-6 cytotoxicity, confirmation assay | inhibition, % at 5 µM | shares compounds with IEC-6 tox | hit rate 63% among 1,900 | IEC-6 rat intestinal epithelial viability, luminescence;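 further: 0% = vehicle and 100% = reference cytotoxic drug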
* = called active by the depositor; nt = no result shown. Unless noted, no stated cut-off is given here; in the data, active means inhibition above about 22%; inactive means the rest.

SMILES | APP transl inh | aSyn UTR inh | Ba/F3 V617F tox | IEC-6 tox | BaF3 tox | KLF5 inh | IEC-6 cytotox cf
CCn1c(CCNC(=O)c2cccs2)nnc1SCC(=O)NC1CCCCC1 | -27.2 | -4.1 | 5.8 | 25.1* | 2.0 | -28.4 | 4.8
CCCCCCCCCCSc1n[nH]c(N)n1 | -3.8 | -3.9 | -1.9 | 17.2 | 1.8 | 3.6 | nt
O=C(Nc1ccc(Oc2ccccc2)nc1)C1CCCCN1Cc1ccco1 (configuration not stated) | nt | -49.4 | nt | 59.8* | nt | 50.2 | 38.6*
Cc1cc(C(=O)N/N=C/c2cccs2)n[nH]1 | -64.7 | -83.1 | -2.0 | 1.2 | -0.2 | -40.6 | nt
COc1ccccc1N1CCN(C(=O)c2ccc(NC(C)=O)cc2)CC1 | -3.0 | 1.0 | 4.4 | 6.4 | 9.3 | 7.2 | nt
COc1ccc(S(=O)(=O)NCC2CCCN(C(=O)CSC)C2)cc1 (configuration not stated) | nt | -6.5 | nt | -2.0 | nt | 3.4 | nt
Cc1cccc2c(C(=O)N3CCN(c4ccccn4)CC3)cc(-c3cccc(Br)c3)nc12 | nt | 5.9 | nt | 29.0* | nt | -0.5 | 6.2
CCN(CC)CCNC(=O)c1ccc(NC(=O)COc2ccccc2F)cc1 | 10.5 | -1.8 | 0.2 | 1.5 | 1.9 | -17.9 | nt
COc1ccccc1C(=O)O/N=C(\N)c1ccccn1 | nt | 31.5 | 3.3 | 7.9 | 10.5 | -90.2 | nt
N=c1ccn2c(n1)O[C@H]1[C@H](O)[C@@H](CO)O[C@H]12 | nt | 56.7 | nt | 91.6* | nt | 5.8 | 74.2*
C=CCNC(=S)NN=C1CCCCCCC1 | 21.3 | 22.8 | -2.6 | 1.1 | 6.0 | -8.2 | nt
Cc1cc2c(cc1S(=O)(=O)N1CCOCC1)NC(=O)CO2 | nt | 20.3 | nt | -2.8 | nt | -3.1 | nt
COc1ccc(S(=O)(=O)N2CCCc3ccccc32)cc1[N+](=O)[O-] | nt | 51.7 | nt | 59.2* | nt | 48.3 | 44.0*
COc1ccccc1NC(=O)N1CCC(c2nc3cc(C)c(C)cc3[nH]2)CC1 | 57.8* | 74.3* | 83.1* | 82.0* | 81.1* | 47.0 | 58.8*
Cc1ccc2c(CN(C)Cc3cccc(F)c3)cc(=O)oc2c1C | nt | -14.3 | nt | 40.8* | nt | -27.7 | 24.0*
CCN(CC)c1ccc(NC(=O)CCCCCN2C(=O)c3ccccc3C2=O)cc1 | 5.1 | -3.5 | 3.4 | 0.5 | 7.1 | 0.9 | nt
Cc1cccc(Cn2nc(C)cc2NC(=O)CCCn2ccc([N+](=O)[O-])n2)c1 | -2.5 | 22.2 | -0.6 | -2.1 | 4.4 | -14.0 | nt
CC1(C)N=C(N)N=C(N)N1c1ccccc1 | 6.1 | 99.1* | 95.8* | 40.4* | 99.1* | 8.0 | 51.6*
CC1(C)CC(=O)C(C=NCC2CCN(C(=S)Nc3ccccc3)CC2)=C(O)C1 | nt | 9.2 | -2.9 | -4.2 | -0.6 | -4.0 | nt
O=C(CN1C(=O)/C(=C/c2c(F)cccc2Cl)Oc2ccccc21)NCc1ccco1 | -39.5 | 21.1 | -0.2 | 6.0 | 2.2 | -12.8 | nt
Oc1ccc(/C=N/N=C/c2ccc(O)c(O)c2)cc1O | nt | -24.5 | nt | 3.9 | nt | -23.7 | nt
COC(=O)c1ccc(Nc2cc(C)nc3ccccc23)cc1 | nt | 64.7* | 5.8 | 23.4* | 0.2 | 18.7 | 27.1*
CCc1nn(C(C)C(=O)N2CCN(c3ccc(OC)cc3)CC2)c(=O)c2cc3occc3n12 (configuration not stated) | nt | 47.9 | nt | 44.1* | nt | 32.2 | 24.1*
CCOC(=O)c1[nH]c(C)c(C(=O)Nc2ccccc2F)c1C | 62.4* | -54.1 | 68.3* | 47.2* | 61.9* | 4.6 | 46.1*
CCc1ccc2oc(C(=O)N3CCN(c4ccccc4OC)CC3)cc(=O)c2c1 | nt | -3.9 | nt | 30.9* | nt | 8.3 | 54.5*
SMILES | APP transl inh | aSyn UTR inh | Ba/F3 V617F tox | IEC-6 tox | BaF3 tox | KLF5 inh | IEC-6 cytotox cf
CCOC(=O)C1=C(C)N=C(SC)N(C)C1c1ccccc1 (configuration not stated) | 14.0 | 2.2 | -1.6 | -0.7 | 7.3 | -6.1 | nt
CSc1cccc(NS(=O)(=O)c2ccc3c(c2)CCN3C(C)=O)c1 | nt | -4.0 | nt | 33.4* | nt | 41.9 | 19.0
CCOc1ccc2c(c1)OC1(CCC(C)C1)CC2=O (configuration not stated) | nt | 30.0 | nt | nt | nt | nt | nt
CCOC(=O)c1ccc(NC(=O)c2cccc(S(=O)(=O)N3CCN(C(C)=O)CC3)c2)cc1 | nt | -6.1 | nt | 0.7 | nt | -25.3 | nt
Cc1ccccc1-c1nc(CN2CCC(C(=O)NCCCN3CC(C)CC(C)C3)CC2)c(C)o1 (configuration not stated) | -12.1 | 1.3 | 14.8 | 59.7* | 20.8 | 0.6 | 53.0*
COc1cc2c(c(OC)c1OC)-c1c(cc(OC)c(OC)c1OC)C[C@](C)(O)[C@@H](C)C2 | nt | -9.9 | nt | nt | nt | nt | nt
